According to PubChem BioAssay (Tox21):
Values without a mark were called inactive. Inconclusive results are not listed. Active and inactive are the calls of the source. Calls come from the whole dose curve.

What follows are compounds tested against Acetylcholinesterase (Homo sapiens) (UniProt P22303) (assay: Acetylcholinesterase (AChE) small molecule antagonists: enzyme-based qHTS assay (AID 1347397; note: nearly all actives have a fitted effect of over 55% in size)). Settings: Potency: AChE enzyme activity inhibition; outcome: AChE enzyme activity inhibition; series mostly up to 115 µM; activity change, negative = inhibition: at the top concentration.
Sequence of Acetylcholinesterase (Homo sapiens) (P22303 whole entry, looked up): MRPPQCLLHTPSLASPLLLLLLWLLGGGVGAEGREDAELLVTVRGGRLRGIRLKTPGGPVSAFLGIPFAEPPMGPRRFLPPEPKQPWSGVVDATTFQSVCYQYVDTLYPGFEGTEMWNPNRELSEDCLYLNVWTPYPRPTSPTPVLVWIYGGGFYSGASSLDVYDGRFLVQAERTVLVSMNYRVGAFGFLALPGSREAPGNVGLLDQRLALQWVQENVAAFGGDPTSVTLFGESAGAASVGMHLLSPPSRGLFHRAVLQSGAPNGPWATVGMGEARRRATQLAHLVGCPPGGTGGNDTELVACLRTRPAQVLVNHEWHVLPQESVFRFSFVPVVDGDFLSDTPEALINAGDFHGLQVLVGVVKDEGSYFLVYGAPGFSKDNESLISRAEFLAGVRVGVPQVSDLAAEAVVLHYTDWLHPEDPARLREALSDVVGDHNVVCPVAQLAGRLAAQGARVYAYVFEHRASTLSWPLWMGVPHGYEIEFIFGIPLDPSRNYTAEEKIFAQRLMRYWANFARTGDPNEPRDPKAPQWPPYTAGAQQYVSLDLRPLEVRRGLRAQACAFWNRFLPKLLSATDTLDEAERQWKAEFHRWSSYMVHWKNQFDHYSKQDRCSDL
Procedure, shortened: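 Absorbance-based detection of thiocholine with DTNB served as the read-out. Recombinant human AChE was exposed to compound for 30 min at RT before a 10 min RT incubation with acetylthiocholine.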
% is set by controls: 0 for no effect and ±100 for the full control effect.

First: CCCCCCCCCCCCCCC(=O)O
Second: CCCCCCCC/C=C\CCCCCCCC(=O)OC
The “activity change, negative = inhibition” value of the first is higher: -0.953% for the first, -1.91% for the second.

First: OCCN(CCO)c1ccccc1
Second: CCc1ccccc1
The “activity change, negative = inhibition” value of the first is higher: 2.25% for the first, 0.954% for the second.

Compared with `CC(C)CCCCCOC(=O)CS`, `CC(C)CCCCCOC(=O)CCCCC(=O)OCCCCCC(C)C` is higher in “activity change, negative = inhibition” value: -0.0037% for the first, 1.91% for the second.

First: O=Cc1ccc([N+](=O)[O-])cc1
Second: Nc1ccc(O)c([N+](=O)[O-])c1
The “activity change, negative = inhibition” value of the first is higher: -0.545% for the first, -5.98% for the second.

First: CCC(CC)C(=O)O
Second: CCCOC(=O)CC
The “activity change, negative = inhibition” value of the first is lower: -0.395% for the first, 0% for the second.

First: O=C(Cl)c1c(Cl)cccc1Cl
Second: CC(Oc1cc(Cl)ccc1Cl)C(=O)O (stereo not given)
The “activity change, negative = inhibition” value of the first is lower: -20% for the first, 0.387% for the second.

Going from `CC(C)(C)C(=O)c1ccccc1` to `C/C(C=O)=C\c1ccccc1`, the “activity change, negative = inhibition” value falls from 0.006% to -0.409%.

Going from `CC(C)Cc1nccs1` to `CN(C)Cc1cc(C(C)(C)C)c(O)c(C(C)(C)C)c1`, the “activity change, negative = inhibition” value rises from -0.716% to 0.785%.

Going from `CN1C(=O)c2ccccc2C1=O` to `CC(C(=O)O)c1ccc(-c2ccccc2)c(F)c1` (stereo not given), the “activity change, negative = inhibition” value falls from 2.11% to 1.03%.

Compared with `CCC(C)OC(=O)N1CCCCC1CCO` (stereo not given), `CCCCN(CCC(=O)OCC)C(C)=O` is higher in “activity change, negative = inhibition” value: 0.375% for the first, 1.27% for the second.

Going from `CCCC(=O)OCOC(=O)C1=C(C)NC(C)=C(C(=O)OC)C1c1cccc(Cl)c1Cl` (stereo not given) to `Cc1cccc(C)c1NC(=O)CC12CCCN1CCC2`, the “activity change, negative = inhibition” value rises from -1.48% [at 53 µM] to -0.277% [at 53 µM].

Compared with `N[C@H]1CN(c2c(F)cc3c(=O)c(C(=O)O)cn(C4C[C@H]4F)c3c2Cl)CC12CC2` (stereo not given in full), `O=C(NCC1CN(c2ccc(N3CCOCC3=O)cc2)C(=O)O1)c1ccc(Cl)s1` (stereo not given) is lower in “activity change, negative = inhibition” value: 2.63% [at 53 µM] for the first, 0.406% [at 53 µM] for the second.

Compared with `O=S(c1cc(Cl)cc(Cl)c1O)c1cc(Cl)cc(Cl)c1O`, `CSc1ccc(/C=C2/C(C)=C(CC(=O)O)c3cc(F)ccc32)cc1` is higher in “activity change, negative = inhibition” value: 1.35% [at 53 µM] for the first, 3.64% [at 53 µM] for the second.

Going from `CC(C)(C)c1cc(CCC(=O)OCC(COC(=O)CCc2cc(C(C)(C)C)c(O)c(C(C)(C)C)c2)(COC(=O)CCc2cc(C(C)(C)C)c(O)c(C(C)(C)C)c2)COC(=O)CCc2cc(C(C)(C)C)c(O)c(C(C)(C)C)c2)cc(C(C)(C)C)c1O` to `CC(C)C(=O)c1c(C(C)C)nn2ccccc12`, the “activity change, negative = inhibition” value rises from 0.474% [at 53 µM] to 1.79% [at 53 µM].

First: C[C@]12CCC(=O)C=C1C=C[C@@H]1[C@@H]2CC[C@@]2(C)[C@H]1CC[C@@]21CCC(=O)O1
Second: O=c1[nH]c(=O)n([C@H]2C[C@H](O)[C@@H](CO)O2)cc1C(F)(F)F
The “activity change, negative = inhibition” value of the first is lower: -2.01% [at 53 µM] for the first, 0.945% [at 53 µM] for the second.

`CC(=O)OCC=C(C)C` was tested, and the “activity change, negative = inhibition” value was 0.238% [at 53 µM].

`C=CC(=O)OCCCCCCOC(=O)C=C` was tested, and the Potency was “inactive”.
`COc1ccc(CCC(C)=O)cc1` was tested, and the Potency was “inactive”.
With `OCc1cccc(Oc2ccccc2)c1` the Potency was “inactive”.
`C=C(C)C(=O)O` was tested, and the Potency was “inactive”.
In the case of `COCCOCCOCCO`, the Potency was “inactive”.
With `COCC(C)O` (stereo not given) the Potency was “inactive”.
With `COc1ccc2c(c1)c(CC(=O)O)c(C)n2C(=O)c1ccc(Cl)cc1` the Potency was “inactive”.
For `CCCOC(=O)c1cc(O)c(O)c(O)c1`, the Potency was “inactive”.

With `O=C(O)O` the activity change, negative = inhibition was 0.136% [at 10.5 µM].

What follows are compounds tested against Acetylcholinesterase (Homo sapiens) (UniProt P22303) (assay: Acetylcholinesterase (AChE) small molecule antagonists: fluorescence cell-based qHTS assay (AID 1347398; note: nearly all actives have a fitted effect of over 50% in size; note: potency is the fitted concentration of half-maximal effect)). Settings: SH-SY5Y cells; Potency: AChE activity; outcome: AChE activity; series mostly up to 115 µM; activity change, negative = inhibition: at the top concentration.
Procedure, shortened: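 Fluorimetric cell-based assay: intact SH-SY5Y cells, 30 min compound preincubation at 37 C, acetylthiocholine substrate with thiol probe Thiolite Green, 40 min RT development, fluorescence 490/520 nm.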

First: CCCCCCCCCCCCCCC(=O)O
Second: CCCCCCCC/C=C\CCCCCCCC(=O)OC
The “activity change, negative = inhibition” value of the first is higher: 2.11% for the first, -19.7% for the second.

Going from `OCCN(CCO)c1ccccc1` to `CCc1ccccc1`, the “activity change, negative = inhibition” value falls from 4.72% to -1.02%.

Going from `CC(C)CCCCCOC(=O)CS` to `CC(C)CCCCCOC(=O)CCCCC(=O)OCCCCCC(C)C`, the “activity change, negative = inhibition” value falls from -1.2% to -8.74%.

First: O=Cc1ccc([N+](=O)[O-])cc1
Second: Nc1ccc(O)c([N+](=O)[O-])c1
The “activity change, negative = inhibition” value of the first is lower: -9.7% for the first, -8.56% for the second.

Compared with `CCC(CC)C(=O)O`, `CCCOC(=O)CC` is higher in “activity change, negative = inhibition” value: -1.52% for the first, 1.05% for the second.

Going from `CC(C)(C)C(=O)c1ccccc1` to `C/C(C=O)=C\c1ccccc1`, the “activity change, negative = inhibition” value rises from -4.77% to 3.68%.

Going from `CC(C)Cc1nccs1` to `CC(Oc1cc(Cl)ccc1Cl)C(=O)O` (stereo not given), the “activity change, negative = inhibition” value falls from -2.91% to -3.26%.

Going from `CN1C(=O)c2ccccc2C1=O` to `CC(C(=O)O)c1ccc(-c2ccccc2)c(F)c1` (stereo not given), the “activity change, negative = inhibition” value rises from 2.69% to 4.83%.

Compared with `CN(C)Cc1cc(C(C)(C)C)c(O)c(C(C)(C)C)c1`, `CCCCN(CCC(=O)OCC)C(C)=O` is higher in “activity change, negative = inhibition” value: -0.888% for the first, -0.189% for the second.

In the case of `CCC(C)OC(=O)N1CCCCC1CCO` (stereo not given), the “activity change, negative = inhibition” value was -0.317%.

Going from `CCCC(=O)OCOC(=O)C1=C(C)NC(C)=C(C(=O)OC)C1c1cccc(Cl)c1Cl` (stereo not given) to `Cc1cccc(C)c1NC(=O)CC12CCCN1CCC2`, the “activity change, negative = inhibition” value rises from -3.2% [at 53.7 µM] to -1.12% [at 53.7 µM].

First: N[C@H]1CN(c2c(F)cc3c(=O)c(C(=O)O)cn(C4C[C@H]4F)c3c2Cl)CC12CC2 (stereo not given in full)
Second: O=C(NCC1CN(c2ccc(N3CCOCC3=O)cc2)C(=O)O1)c1ccc(Cl)s1 (stereo not given)
The “activity change, negative = inhibition” value of the first is higher: 3.57% [at 53.7 µM] for the first, 2.49% [at 53.7 µM] for the second.

First: O=S(c1cc(Cl)cc(Cl)c1O)c1cc(Cl)cc(Cl)c1O
Second: CSc1ccc(/C=C2/C(C)=C(CC(=O)O)c3cc(F)ccc32)cc1
The “activity change, negative = inhibition” value of the first is lower: 9.73% [at 53.7 µM] for the first, 11.2% [at 53.7 µM] for the second.

Compared with `CC(C)(C)c1cc(CCC(=O)OCC(COC(=O)CCc2cc(C(C)(C)C)c(O)c(C(C)(C)C)c2)(COC(=O)CCc2cc(C(C)(C)C)c(O)c(C(C)(C)C)c2)COC(=O)CCc2cc(C(C)(C)C)c(O)c(C(C)(C)C)c2)cc(C(C)(C)C)c1O`, `CC(C)C(=O)c1c(C(C)C)nn2ccccc12` is lower in “activity change, negative = inhibition” value: 0.526% [at 53.7 µM] for the first, -7.01% [at 53.7 µM] for the second.

First: C[C@]12CCC(=O)C=C1C=C[C@@H]1[C@@H]2CC[C@@]2(C)[C@H]1CC[C@@]21CCC(=O)O1
Second: O=c1[nH]c(=O)n([C@H]2C[C@H](O)[C@@H](CO)O2)cc1C(F)(F)F
The “activity change, negative = inhibition” value of the first is lower: -7.96% [at 53.7 µM] for the first, 3.39% [at 53.7 µM] for the second.

`CC(=O)OCC=C(C)C` was tested, and the “activity change, negative = inhibition” value was 1.27% [at 53.7 µM].

With `C=CC(=O)OCCCCCCOC(=O)C=C` the Potency was “inactive”.
With `COc1ccc(CCC(C)=O)cc1` the Potency was “inactive”.
With `OCc1cccc(Oc2ccccc2)c1` the Potency was “inactive”.
In the case of `O=C(Cl)c1c(Cl)cccc1Cl`, the Potency was 40.4 µM (active).
`C=C(C)C(=O)O` was tested, and the Potency was “inactive”.
`COCCOCCOCCO` was tested, and the Potency was “inactive”.
With `COCC(C)O` (stereo not given) the Potency was “inactive”.
In the case of `COc1ccc2c(c1)c(CC(=O)O)c(C)n2C(=O)c1ccc(Cl)cc1`, the Potency was “inactive”.
`CCCOC(=O)c1cc(O)c(O)c(O)c1` was tested, and the Potency was “inactive”.

Work on `O=C(O)O` yielded an activity change, negative = inhibition of 2.47% [at 10.5 µM].
